Assay results from PubChem BioAssay AID1159580 (chemical genetic matrix, 2015).
In all, about 5,500 compounds went through this assay and about 2,000 (36%) were called active. Roughly 18% stayed inconclusive and do not appear here. No stated cut-off is given here; in the data, active means normalized growth mostly below about 0.91 (no sharp cut-off); inconclusive means no clear call, values can overlap the other calls; inactive means mostly above about 0.92. The list shows a part of the results.

Assay: chemical genetic growth profiling, strain panel (AID 1159580);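 further: tested at 20 µM; growth read once vehicle control cultures reached saturation at 30 °C; 1 = growth at the plate median or of vehicle wells; lower values mean less growth of the strain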
Details: growth OD

Measured: normalized growth

COc1ccc(C2Sc3ccccc3N(CCN(C)C)C(=O)C2OC(C)=O)cc1 (stereo not given)
inactive: S. cerevisiae deletion strains, locus YKL009W, strain mrt4, hits give low values 1.04 | S. cerevisiae deletion strains, locus YKL068W, hits give low values 1.02 | S. cerevisiae deletion strains, locus YKL085W, strain MDH1 (second series), hits give low values 1.03 | S. cerevisiae deletion strains, locus YKL085W, strain MDH1, hits give low values 1.03 | S. cerevisiae deletion strains, locus YKL160W, strain elf1, hits give low values 0.972 | S. cerevisiae deletion strains, locus YKL190W, strain CNB1, hits give low values 0.994 | S. cerevisiae deletion strains, locus YKR001C, strain vps1, hits give low values 1.04 | S. cerevisiae deletion strains, locus YKR026C, strain gcn3, hits give low values 0.931 | S. cerevisiae deletion strains, locus YKR091W, strain srl3, hits give low values 0.983 | S. cerevisiae deletion strains, locus YLL001W, strain dnm1, hits give low values 0.944 | S. cerevisiae deletion strains, locus YLL026W, hits give low values 0.983 | S. cerevisiae deletion strains, locus YLL041C, strain sdh2, hits give low values 0.956 | S. cerevisiae deletion strains, locus YLR027C, strain aat2, hits give low values 0.974 | S. cerevisiae deletion strains, locus YLR039C, strain RIC1, hits give low values 1.04 | S. cerevisiae deletion strains, locus YLR058C, strain SHM2, hits give low values 1.01 | S. cerevisiae deletion strains, locus YLR102C, strain apc9, hits give low values 1.04 | S. cerevisiae deletion strains, locus YLR113W, strain HOG1, hits give low values 1.01 | S. cerevisiae deletion strains, locus YLR221C, strain rsa3, hits give low values 0.989 | S. cerevisiae deletion strains, locus YLR258W, strain gsy2, hits give low values 0.974 | S. cerevisiae deletion strains, locus YLR262C, strain YPT6 (second series), hits give low values 0.977 | S. cerevisiae deletion strains, locus YLR262C, strain YPT6, hits give low values 1.04 | S. cerevisiae deletion strains, locus YLR268W, strain sec22, hits give low values 1.03 | S. cerevisiae deletion strains, locus YLR320W, strain mms22, hits give low values 1.02 | S. cerevisiae deletion strains, locus YLR330W, strain CHS5, hits give low values 1.01 | S. cerevisiae deletion strains, locus YLR342W, strain FKS1 (second series), hits give low values 1.02 | S. cerevisiae deletion strains, locus YLR342W, strain FKS1, hits give low values 0.979 | S. cerevisiae deletion strains, locus YLR357W, strain rsc2, hits give low values 0.922 | S. cerevisiae deletion strains, locus YLR370C, strain arc18, hits give low values 0.973 | S. cerevisiae deletion strains, locus YLR371W, strain rom2, hits give low values 1.03 | S. cerevisiae deletion strains, locus YLR384C, strain iki3, hits give low values 0.941 | S. cerevisiae deletion strains, locus YLR418C, strain cdc73, hits give low values 1.06 | S. cerevisiae deletion strains, locus YML016C, strain PPZ1, hits give low values 1.01 | S. cerevisiae deletion strains, locus YML032C, strain rad52, hits give low values 1.06 | S. cerevisiae deletion strains, locus YML120C, strain ndi1, hits give low values 0.982 | S. cerevisiae deletion strains, locus YML124C, strain tub3, hits give low values 1.03 | S. cerevisiae deletion strains, locus YMR058W, strain fet3, hits give low values 0.986 | S. cerevisiae deletion strains, locus YMR078C, strain ctf18, hits give low values 1.04 | S. cerevisiae deletion strains, locus YMR125W, strain sto1, hits give low values 0.896 | S. cerevisiae deletion strains, locus YMR129W, hits give low values 0.975 | S. cerevisiae deletion strains, locus YMR205C, strain PFK2, hits give low values 0.98 | S. cerevisiae deletion strains, locus YMR223W, strain ubp8, hits give low values 1.04 | S. cerevisiae deletion strains, locus YMR231W, strain pep5, hits give low values 0.965 | S. cerevisiae deletion strains, locus YMR263W, strain SAP30, hits give low values 1 | S. cerevisiae deletion strains, locus YMR307W, strain GAS1, hits give low values 1.07 | S. cerevisiae deletion strains, locus YNL067W, strain RPL9B, hits give low values 1.02 | S. cerevisiae deletion strains, locus YNL071W, strain lat1, hits give low values 0.998 | S. cerevisiae deletion strains, locus YNL128W, strain TEP1, hits give low values 1.02 | S. cerevisiae deletion strains, locus YNL153C, strain GIM3, hits give low values 1.01 | S. cerevisiae deletion strains, locus YNL183C, strain NPR1, hits give low values 0.953 | S. cerevisiae deletion strains, locus YNL209W, strain ssb2, hits give low values 0.973 | S. cerevisiae deletion strains, locus YNL233W, strain BNI4, hits give low values 1.01 | S. cerevisiae deletion strains, locus YNL250W, strain rad50, hits give low values 1.07 | S. cerevisiae deletion strains, locus YNL271C, strain bni1, hits give low values 1.04 | S. cerevisiae deletion strains, locus YNL298W, strain CLA4, hits give low values 1.06 | S. cerevisiae deletion strains, locus YNL307C, strain MCK1, hits give low values 1.05 | S. cerevisiae deletion strains, locus YNL322C, strain KRE1 (second series), hits give low values 0.974 | S. cerevisiae deletion strains, locus YNL322C, strain KRE1, hits give low values 1.01 | S. cerevisiae deletion strains, locus YNR049C, strain mso1, hits give low values 0.977 | S. cerevisiae deletion strains, locus YNR052C, strain pop2, hits give low values 1.05 | S. cerevisiae deletion strains, locus YOL006C, strain TOP1, hits give low values 1.07 | S. cerevisiae deletion strains, locus YOL012C, strain htz1 1.17 | S. cerevisiae deletion strains, locus YOL147C, strain pex11, hits give low values 1.04 | S. cerevisiae deletion strains, locus YOR001W, strain rrp6, hits give low values 0.945 | S. cerevisiae deletion strains, locus YOR061W, strain CKA2, hits give low values 1.01 | S. cerevisiae deletion strains, locus YOR069W, strain VPS5, hits give low values 1.01 | S. cerevisiae deletion strains, locus YOR070C, strain gyp1, hits give low values 0.989 | S. cerevisiae deletion strains, locus YOR080W, strain dia2, hits give low values 0.973 | S. cerevisiae deletion strains, locus YOR083W, strain WHI5, hits give low values 0.976 | S. cerevisiae deletion strains, locus YOR106W, strain vam3, hits give low values 0.903 | S. cerevisiae deletion strains, locus YOR136W, strain idh2, hits give low values 1.04 | S. cerevisiae deletion strains, locus YOR144C, strain elg1, hits give low values 1.04 | S. cerevisiae deletion strains, locus YOR184W, strain ser1, hits give low values 1.07 | S. cerevisiae deletion strains, locus YOR231W, strain MKK1, hits give low values 1.01 | S. cerevisiae deletion strains, locus YOR265W, strain rbl2, hits give low values 0.974 | S. cerevisiae deletion strains, locus YOR270C, strain vph1, hits give low values 0.902 | S. cerevisiae deletion strains, locus YOR290C, strain snf2, hits give low values 0.998 | S. cerevisiae deletion strains, locus YOR316C, strain cot1, hits give low values 1.03 | S. cerevisiae deletion strains, locus YPL051W, strain arl3, hits give low values 0.977 | S. cerevisiae deletion strains, locus YPL055C, strain LGE1, hits give low values 1.04 | S. cerevisiae deletion strains, locus YPL078C, strain atp4, hits give low values 0.943 | S. cerevisiae deletion strains, locus YPL106C, strain sse1, hits give low values 0.976 | S. cerevisiae deletion strains, locus YPL240C, strain hsp82, hits give low values 0.972 | S. cerevisiae deletion strains, locus YPL241C, strain CIN2, hits give low values 1.01 | S. cerevisiae deletion strains, locus YPL256C, strain CLN2, hits give low values 0.991 | S. cerevisiae deletion strains, locus YPR119W, strain clb2, hits give low values 1.03 | S. cerevisiae deletion strains, locus YPR141C, strain kar3, hits give low values 1.06 | S. cerevisiae deletion strains, locus YPR163C, strain tif3, hits give low values 1.05 | S. cerevisiae deletion strains, locus YPR167C, strain met16, hits give low values 1.04 | S. cerevisiae deletion strains, strain wtn01, hits give low values 1.03 | S. cerevisiae strains, strain wild type, hits give low values 1.01
